Our source for the binding signal values is paper PMC7819943, “Rice protein-binding microarrays: a tool to detect cis-acting elements near promoter regions in rice”.

The full ranking holds about 68,000 sequences; the median of “fluorescence intensity (a.u.)” is about 9,100, and the highest 2% start at about 16,000. The sample as a whole holds a higher share of the highest values than the screen did.

Sequence of OsWRKY34 (Q0JBA9 entry or part of it): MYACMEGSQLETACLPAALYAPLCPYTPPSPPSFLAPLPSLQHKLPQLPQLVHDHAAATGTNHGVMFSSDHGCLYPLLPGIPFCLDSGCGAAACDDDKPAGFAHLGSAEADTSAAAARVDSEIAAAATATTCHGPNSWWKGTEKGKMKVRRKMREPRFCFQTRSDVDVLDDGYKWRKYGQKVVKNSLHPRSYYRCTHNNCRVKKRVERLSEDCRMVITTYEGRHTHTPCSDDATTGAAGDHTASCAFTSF

The target in this assay is OsWRKY34 (Oryza sativa, UniProt Q0JBA9 1-250). The assay is described as follows: protein-binding microarray (RPBM); PBS, 2% BSA, 51.3 ng/ul salmon testes DNA, 50 uM zinc acetate, 200 nM TF, 25 C, 1 h; high values mean tight binding. Particulars: protein: recombinant; tags: N-terminal polyhistidine and DsRed monomer fusion (pET32a); label: CyDye5-dUTP incorporated in the synthesized complementary strand; 3' TTTTT single-stranded linker to array surface; dsDNA, one strand shown. Summed up:
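In PBS with 2% BSA, salmon testes DNA and 50 µM zinc acetate, 200 nM protein was incubated on a custom Agilent array at 25 °C for 1 h and then washed off. The array had been made double-stranded by primer extension with Cy5-dUTP and blocked with 2% BSA. The proteins were transcription factors fused N-terminally to polyhistidine and DsRed, expressed in E. coli BL21-CodonPlus and purified on Ni–NTA. The binding signal is per-feature fluorescence intensity (arbitrary units) from an Axon 4000B scanner.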
As to “TCTGGTTGATTGATCGATTTGGGGAATTGGGGATCTAGCTCGGAGTCACCTAGTGCAG”, the binding signal was 12000 fluorescence intensity (a.u.).
In the case of “GCATCACTATTCACTCCATGTTCTCTCTTCCTACTCTCCACGGAGTCACCTAGTGCAG” it was 8250 fluorescence intensity (a.u.); in that of “ACACACCGCGGGTTGGAGGAGGAGGAGGAGGAGGTAGGGGCGGAGTCACCTAGTGCAG”, 10500 fluorescence intensity (a.u.).
Under “GCCTCGTTTCCATCTCCGCCGCGCTCGCCGCGTTCACACTCGGAGTCACCTAGTGCAG” stands 11400 fluorescence intensity (a.u.).
Under “AGCGAGCGACGGGCGGGGCGGAGCGGGGCGGGGCTGCATTCGGAGTCACCTAGTGCAG” stands 16700 fluorescence intensity (a.u.).
In the case of “CTCACAGTAAGCTTGTCCAACAGATCCATTCCTAACCTACCGGAGTCACCTAGTGCAG”, the binding signal is 8140 ± 110 fluorescence intensity (a.u.).
Under “GGTGGTCGGGGCTCTGACGCGGCGGGGCGGCGGAGGTGGTCGGAGTCACCTAGTGCAG” stands 10800 fluorescence intensity (a.u.).
For “TCAATTATTCAGGGTTTCTTCTGGTTCTTGTCTCGCCATGCGGAGTCACCTAGTGCAG”, the binding signal is 8630 fluorescence intensity (a.u.).
In the case of “CAGCAGTGTGTGTAAGAGGAGAGAGAAGCAGTGCCCTTTACGGAGTCACCTAGTGCAG” it was 8530 fluorescence intensity (a.u.); in that of “CATCCGATTCCTATGTATTTCTTGCGGTCTAATCAAACGACGGAGTCACCTAGTGCAG”, 10200 fluorescence intensity (a.u.).
In the case of “ATTGTTCATTTGTCGTTCCATTACATGTAACTTCACTTCACGGAGTCACCTAGTGCAG” it was 17000 fluorescence intensity (a.u.); in that of “CTCCGCCTCGCGCCGTTGTCGCCGTCGCCTCGCGCCGCCACGGAGTCACCTAGTGCAG”, 10100 fluorescence intensity (a.u.); in that of “CCCTCCGTTTCAAAATGTTTGATACCGTTGACTTTTTAGCCGGAGTCACCTAGTGCAG”, 21200 fluorescence intensity (a.u.).
Consider “TACTCCCTCTGTTTTTTAATAGATGACGCCGTTGACTTTTCGGAGTCACCTAGTGCAG”, for which the binding signal was 17100 fluorescence intensity (a.u.).
“TATGGTATTTGGGTTAAAGAACGAAAATCGAACTCGCTGTCGGAGTCACCTAGTGCAG”: the binding signal is 8160 fluorescence intensity (a.u.).
As to “TAACTGCGTTGACATGTCGCCTTGCTATACTCACATTCTTCGGAGTCACCTAGTGCAG”, the binding signal was 9470 fluorescence intensity (a.u.).
Take “ACAAACCCGACCTTGAACTCGAAACAGGCGCACATCCCACCGGAGTCACCTAGTGCAG”: the binding signal is 8560 fluorescence intensity (a.u.).
In the case of “ACCCCGTTCAACGCTCGCTTATATATATTCCCCTCTCGCACGGAGTCACCTAGTGCAG” it was 8640 fluorescence intensity (a.u.); in that of “ATATCTGCTTCTACGTCGTCTACGAAGCCGCCGAGACGTCCGGAGTCACCTAGTGCAG”, 9320 fluorescence intensity (a.u.); in that of “TCTCTTTTCACCCACCGCACCCATCCAACTTCTCTTCTCTCGGAGTCACCTAGTGCAG”, 17900 fluorescence intensity (a.u.).
In the case of “GCAGCTGATCGATCTGGTTTCTGCTTTGCTGCAACTCACTCGGAGTCACCTAGTGCAG”, the binding signal was 8870 fluorescence intensity (a.u.).
Regarding “ATATCGAAATTGATGCTTGACCAGTCAACACTACTTAATCCGGAGTCACCTAGTGCAG”, the binding signal is 9070 fluorescence intensity (a.u.).
Take “AGTTAATCCTTGTTAAACTTTGGTTTCAAAACAATTTCCCCGGAGTCACCTAGTGCAG”: the binding signal was 65500 fluorescence intensity (a.u.).
Under “TCACCCTTCACCTGCATGATCCTCTCTTTTTCAATCCCTCCGGAGTCACCTAGTGCAG” stands 9340 fluorescence intensity (a.u.).
In the case of “GCCGAGCCGCGTCCCTTTTTCCCATCGCCCACGCAGCGAGCGGAGTCACCTAGTGCAG” it was 8920 fluorescence intensity (a.u.); in that of “TTTAATGTATGGTGCCGTTGACTTTTTTTATCAATATTTGCGGAGTCACCTAGTGCAG”, 41200 fluorescence intensity (a.u.).
Under “TTTGTGTATTATTTGTATTGTGTTTGTGAATTCAATAAATCGGAGTCACCTAGTGCAG” stands 8800 fluorescence intensity (a.u.); under “ATGGAATCGATCACCTGCAATGCAACACCGTGCCATAATCCGGAGTCACCTAGTGCAG”, 8520 fluorescence intensity (a.u.).
With “GGCTCGTCGGAGTAGGGGCGCTCGGGGTATGGGGCTCGGCCGGAGTCACCTAGTGCAG”, the binding signal is 20400 fluorescence intensity (a.u.).
Under “AGGTGTGTATCGTACCGTGGCGGGCGCTTTCCTGGTGGGGCGGAGTCACCTAGTGCAG” stands 10200 fluorescence intensity (a.u.); under “GTTTTTCATATTTGACGATCAAACGGTGGTTTTAAAACTTCGGAGTCACCTAGTGCAG”, 8140 fluorescence intensity (a.u.).
Under “AATACTTGCGAGCTCCGATCTCTTCTTCTTCTTCGTGAGCCGGAGTCACCTAGTGCAG” stands 8180 fluorescence intensity (a.u.); under “ACATCCATCCACTCAACCCATTCTACCGTATTAAGCCAATCGGAGTCACCTAGTGCAG”, 8192 fluorescence intensity (a.u.).
In the case of “ACTTGTCCTTGATCCTGCCCCACTTCGGATTGTCAATCGACGGAGTCACCTAGTGCAG” it was 8730 fluorescence intensity (a.u.); in that of “CGTTCCACCGCCGCGCCTCTTCCCCGCCCCGATCGGCTGCCGGAGTCACCTAGTGCAG”, 8810 fluorescence intensity (a.u.); in that of “ATGCTCCTACTTTCCTTTGCTGTATATATTACTCCATTTGCGGAGTCACCTAGTGCAG”, 8260 fluorescence intensity (a.u.).
As for “AATACGGTTTGGAAGGGATCTTTTTTGGTTGGTTGCACTGCGGAGTCACCTAGTGCAG”, the binding signal is 9650 fluorescence intensity (a.u.).
Under “GTGGCGCGAGGGGAGGGAAGGGTAGGGCGGCGCGGCGGCGCGGAGTCACCTAGTGCAG” stands 9730 fluorescence intensity (a.u.); under “GTTGGGGAGAAGGGGTGGTAAAATTTCTGGTATTATGGTTCGGAGTCACCTAGTGCAG”, 11700 fluorescence intensity (a.u.); under “ATATTTGACGACGTTGATTTTTTTTAAATATGTTTGACCGCGGAGTCACCTAGTGCAG”, 9090 fluorescence intensity (a.u.).
In the case of “CCGCCGCCGCCTCCTGCTCCTTCGACCTGCCCCGGCCCCGCGGAGTCACCTAGTGCAG” it was 8870 fluorescence intensity (a.u.); in that of “CCCGTTCTAATTCAGTTTCTCCCTTTCTTACCGCATGTACCGGAGTCACCTAGTGCAG”, 8490 fluorescence intensity (a.u.).
